Substitutions are numbered along the chain they refer to.

Consider four sequences from PMC11006913.

What all share (assay): PBM; 200 nM protein, PBS
What all share (settings): dsDNA, one strand shown

The target of assay [1] is HOXB4 (Homo sapiens, UniProt P17483 148-234).
The target of assay [2] is T1, VENTX (Homo sapiens, UniProt O95231 78-163, R121Q).
T1 sequence: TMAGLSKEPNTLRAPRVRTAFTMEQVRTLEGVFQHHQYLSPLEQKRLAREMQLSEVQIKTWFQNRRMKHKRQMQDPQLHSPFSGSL

Assay [3] has as its target HOXA4 (Homo sapiens, UniProt Q00056 201-287, W262R).
Another assay concerns the target ALX4 (Homo sapiens, UniProt Q9H161 200-286).
Assay [4] has as its target T2, PAX4 (Homo sapiens, UniProt O43316 9-242, R200K).
T2 sequence: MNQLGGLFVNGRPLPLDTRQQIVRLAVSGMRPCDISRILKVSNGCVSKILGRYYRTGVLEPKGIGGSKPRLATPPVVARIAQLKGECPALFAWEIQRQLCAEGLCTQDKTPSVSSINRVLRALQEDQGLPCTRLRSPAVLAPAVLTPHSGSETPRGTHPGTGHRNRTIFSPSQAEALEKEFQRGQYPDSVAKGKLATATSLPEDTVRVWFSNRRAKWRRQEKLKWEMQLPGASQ

Assay [5] concerns the target PRRX1 (Homo sapiens, UniProt P54821 80-166, F113S).
Assay [6] addresses T3, VENTX (Homo sapiens, UniProt O95231 78-163, Y115F).
T3 sequence: T1 sequence with Y38F, Q44R

Another assay addresses HOXA2 (Homo sapiens, UniProt O43364 129-215, R185T).
Assay [7] concerns the target HOXA4 (Homo sapiens, UniProt Q00056 201-287, R217L).
The target of assay [8] is HOXB4 (Homo sapiens, UniProt P17483 148-234, V174I).
HOXB4 (Homo sapiens, UniProt P17483 148-234, V174I), sequence (P17483 148-234 V174I): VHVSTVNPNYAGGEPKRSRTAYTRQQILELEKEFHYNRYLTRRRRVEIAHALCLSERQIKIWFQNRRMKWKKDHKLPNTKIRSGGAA
Assay [9] addresses T4, PAX4 (Homo sapiens, UniProt O43316 9-242, R200Q).
T4 sequence: T2 sequence with K192Q

The target of assay [10] is T5, PAX4 (Homo sapiens, UniProt O43316 9-242, F177V).
T5 sequence: T2 sequence with F169V, K192R

The target of assay [11] is HOXA4 (Homo sapiens, UniProt Q00056 201-287).
HOXA4 (Homo sapiens, UniProt Q00056 201-287), sequence (Q00056 201-287): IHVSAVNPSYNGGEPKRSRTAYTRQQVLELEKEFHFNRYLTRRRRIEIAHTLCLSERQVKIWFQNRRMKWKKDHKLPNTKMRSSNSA
Assay [12] addresses MSX2 (Homo sapiens, UniProt P35548 130-214).
Assay [13] addresses T6, PAX4 (Homo sapiens, UniProt O43316 9-242, F177Y).
T6 sequence: T2 sequence with F169Y, K192R

For assay [14], the target named is MSX2 (Homo sapiens, UniProt P35548 130-214, F161Y).
MSX2 (Homo sapiens, UniProt P35548 130-214, F161Y), sequence (P35548 130-214 F161Y): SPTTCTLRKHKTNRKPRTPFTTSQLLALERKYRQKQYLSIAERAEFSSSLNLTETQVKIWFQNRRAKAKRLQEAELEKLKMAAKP
The target in assay [15] is VAX1 (Homo sapiens, UniProt Q5SQQ9 86-172, T142I).
VAX1 (Homo sapiens, UniProt Q5SQQ9 86-172, T142I), sequence (Q5SQQ9 86-172 T142I): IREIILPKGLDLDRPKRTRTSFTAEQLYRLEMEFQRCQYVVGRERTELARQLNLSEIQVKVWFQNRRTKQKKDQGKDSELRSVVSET
In assay [16] the target is HOXA4 (Homo sapiens, UniProt Q00056 201-287, W262F).
HOXA4 (Homo sapiens, UniProt Q00056 201-287, W262F), sequence (Q00056 201-287 W262F): as the sequence (Q00056 201-287) above, with W62F counted along it
For assay [17], the target named is PRRX1 (Homo sapiens, UniProt P54821 80-166).
PRRX1 (Homo sapiens, UniProt P54821 80-166), sequence (P54821 80-166): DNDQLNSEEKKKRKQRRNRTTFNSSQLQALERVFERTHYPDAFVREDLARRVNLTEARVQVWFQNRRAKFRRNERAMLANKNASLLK
Assay [18] deals with VAX1 (Homo sapiens, UniProt Q5SQQ9 86-172, K157R).
VAX1 (Homo sapiens, UniProt Q5SQQ9 86-172, K157R), sequence (Q5SQQ9 86-172 K157R): as the sequence (Q5SQQ9 86-172 T142I) above, with I57T, K72R counted along it

HOXA2, sequence (O43364 129-215 R185T): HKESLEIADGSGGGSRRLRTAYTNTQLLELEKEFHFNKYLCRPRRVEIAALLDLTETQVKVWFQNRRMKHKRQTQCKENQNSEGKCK
HOXA4 (Homo sapiens, UniProt Q00056 201-287, R217L), sequence (Q00056 201-287 R217L): as the sequence (Q00056 201-287) above, with R17L counted along it
HOXB4 (Homo sapiens, UniProt P17483 148-234), sequence (P17483 148-234): as the sequence (P17483 148-234 V174I) above, with I27V counted along it
ALX4, sequence (Q9H161 200-286): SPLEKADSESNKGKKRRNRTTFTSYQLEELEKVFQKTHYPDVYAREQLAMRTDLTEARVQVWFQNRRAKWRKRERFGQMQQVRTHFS
PRRX1 (Homo sapiens, UniProt P54821 80-166, F113S), sequence (P54821 80-166 F113S): as the sequence (P54821 80-166) above, with F34S counted along it
MSX2 (Homo sapiens, UniProt P35548 130-214), sequence (P35548 130-214): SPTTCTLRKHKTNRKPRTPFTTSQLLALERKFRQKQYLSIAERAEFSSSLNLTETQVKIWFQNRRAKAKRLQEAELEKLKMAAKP
HOXA4 (Homo sapiens, UniProt Q00056 201-287, W262R), sequence (Q00056 201-287 W262R): as the sequence (Q00056 201-287) above, with W62R counted along it

Take TTAATTAA: the binding signal with HOXB4 [1] was 13.5 upbm affinity estimate (log intensity, higher = more binding, comparable within an allelic series); with VENTX [2], 12.4 upbm affinity estimate (log intensity, higher = more binding, comparable within an allelic series); in the assay with HOXA4 [3], 11 upbm affinity estimate (log intensity, higher = more binding, comparable within an allelic series); in the assay with ALX4, 14.7 upbm affinity estimate (log intensity, higher = more binding, comparable within an allelic series); in the assay with PAX4 [4], 12.1 upbm affinity estimate (log intensity, higher = more binding, comparable within an allelic series); in the assay with PRRX1 [5], 12.1 upbm affinity estimate (log intensity, higher = more binding, comparable within an allelic series). Moreover, the binding signal was 12.1 upbm affinity estimate (log intensity, higher = more binding, comparable within an allelic series) with VENTX [6]; 13.7 upbm affinity estimate (log intensity, higher = more binding, comparable within an allelic series) with HOXA2; 13.2 upbm affinity estimate (log intensity, higher = more binding, comparable within an allelic series) with HOXA4 [7]; 14.2 upbm affinity estimate (log intensity, higher = more binding, comparable within an allelic series) with HOXB4 [8]; 12.6 upbm affinity estimate (log intensity, higher = more binding, comparable within an allelic series) in the assay with PAX4 [9]; 11.2 upbm affinity estimate (log intensity, higher = more binding, comparable within an allelic series) with PAX4 [10]. Besides, the binding signal with HOXA4 [11] was 14.3 upbm affinity estimate (log intensity, higher = more binding, comparable within an allelic series); with MSX2 [12] it was 13.9 upbm affinity estimate (log intensity, higher = more binding, comparable within an allelic series); in the assay with PAX4 [13] it was 11.6 upbm affinity estimate (log intensity, higher = more binding, comparable within an allelic series); with MSX2 [14], 13.5 upbm affinity estimate (log intensity, higher = more binding, comparable within an allelic series); with VAX1 [15], 13.6 upbm affinity estimate (log intensity, higher = more binding, comparable within an allelic series); in the assay with HOXA4 [16], 13.1 upbm affinity estimate (log intensity, higher = more binding, comparable within an allelic series). Moreover, the binding signal with PRRX1 [17] is 13.7 upbm affinity estimate (log intensity, higher = more binding, comparable within an allelic series); with VAX1 [18], 13.5 upbm affinity estimate (log intensity, higher = more binding, comparable within an allelic series).

Consider ATTAATGA, for which the binding signal with HOXB4 [1] is 13.5 upbm affinity estimate (log intensity, higher = more binding, comparable within an allelic series); in the assay with VENTX [2], 12.2 upbm affinity estimate (log intensity, higher = more binding, comparable within an allelic series); in the assay with HOXA4 [3], 10.8 upbm affinity estimate (log intensity, higher = more binding, comparable within an allelic series); with ALX4, 13.8 upbm affinity estimate (log intensity, higher = more binding, comparable within an allelic series); with PAX4 [4], 11.8 upbm affinity estimate (log intensity, higher = more binding, comparable within an allelic series); with PRRX1 [5] it was 11.2 upbm affinity estimate (log intensity, higher = more binding, comparable within an allelic series). For the same sequence, the binding signal was 12.1 upbm affinity estimate (log intensity, higher = more binding, comparable within an allelic series) in the assay with VENTX [6]; 13.3 upbm affinity estimate (log intensity, higher = more binding, comparable within an allelic series) with HOXA2; 12.9 upbm affinity estimate (log intensity, higher = more binding, comparable within an allelic series) with HOXA4 [7]; 14.1 upbm affinity estimate (log intensity, higher = more binding, comparable within an allelic series) in the assay with HOXB4 [8]; 12.1 upbm affinity estimate (log intensity, higher = more binding, comparable within an allelic series) with PAX4 [9]; 10.6 upbm affinity estimate (log intensity, higher = more binding, comparable within an allelic series) with PAX4 [10]. Also, the binding signal in the assay with HOXA4 [11] was 14.2 upbm affinity estimate (log intensity, higher = more binding, comparable within an allelic series); in the assay with PAX4 [13] it was 11.1 upbm affinity estimate (log intensity, higher = more binding, comparable within an allelic series); with VAX1 [15], 13.4 upbm affinity estimate (log intensity, higher = more binding, comparable within an allelic series); with HOXA4 [16], 12.2 upbm affinity estimate (log intensity, higher = more binding, comparable within an allelic series); in the assay with PRRX1 [17], 13.3 upbm affinity estimate (log intensity, higher = more binding, comparable within an allelic series); with VAX1 [18], 13.3 upbm affinity estimate (log intensity, higher = more binding, comparable within an allelic series).

Regarding GTTAATTA, the binding signal in the assay with HOXB4 [1] is 13.5 upbm affinity estimate (log intensity, higher = more binding, comparable within an allelic series); with VENTX [2] it was 12.5 upbm affinity estimate (log intensity, higher = more binding, comparable within an allelic series); with HOXA4 [3], 11 upbm affinity estimate (log intensity, higher = more binding, comparable within an allelic series); in the assay with ALX4, 14.5 upbm affinity estimate (log intensity, higher = more binding, comparable within an allelic series); in the assay with PAX4 [4] it was 12.1 upbm affinity estimate (log intensity, higher = more binding, comparable within an allelic series); in the assay with PRRX1 [5] it was 12 upbm affinity estimate (log intensity, higher = more binding, comparable within an allelic series). Besides, the binding signal with VENTX [6] is 12.3 upbm affinity estimate (log intensity, higher = more binding, comparable within an allelic series); in the assay with HOXA2, 13.9 upbm affinity estimate (log intensity, higher = more binding, comparable within an allelic series); with HOXA4 [7], 13.2 upbm affinity estimate (log intensity, higher = more binding, comparable within an allelic series); with HOXB4 [8], 14.3 upbm affinity estimate (log intensity, higher = more binding, comparable within an allelic series); with PAX4 [9], 12.5 upbm affinity estimate (log intensity, higher = more binding, comparable within an allelic series); with PAX4 [10] it was 10.9 upbm affinity estimate (log intensity, higher = more binding, comparable within an allelic series). Also, the binding signal with HOXA4 [11] was 14.3 upbm affinity estimate (log intensity, higher = more binding, comparable within an allelic series); with MSX2 [12], 14 upbm affinity estimate (log intensity, higher = more binding, comparable within an allelic series); in the assay with PAX4 [13], 11.4 upbm affinity estimate (log intensity, higher = more binding, comparable within an allelic series); with MSX2 [14] it was 13.6 upbm affinity estimate (log intensity, higher = more binding, comparable within an allelic series); with VAX1 [15] it was 13.9 upbm affinity estimate (log intensity, higher = more binding, comparable within an allelic series); with HOXA4 [16], 13 upbm affinity estimate (log intensity, higher = more binding, comparable within an allelic series). In addition, the binding signal with PRRX1 [17] is 13.6 upbm affinity estimate (log intensity, higher = more binding, comparable within an allelic series); in the assay with VAX1 [18] it was 13.9 upbm affinity estimate (log intensity, higher = more binding, comparable within an allelic series).

Regarding GGTAATTA, the binding signal with HOXB4 [1] was 13.7 upbm affinity estimate (log intensity, higher = more binding, comparable within an allelic series); with VENTX [2], 12.6 upbm affinity estimate (log intensity, higher = more binding, comparable within an allelic series); in the assay with HOXA4 [3], 10.9 upbm affinity estimate (log intensity, higher = more binding, comparable within an allelic series); in the assay with ALX4 it was 14.4 upbm affinity estimate (log intensity, higher = more binding, comparable within an allelic series); in the assay with PAX4 [4] it was 12 upbm affinity estimate (log intensity, higher = more binding, comparable within an allelic series); with PRRX1 [5] it was 11.6 upbm affinity estimate (log intensity, higher = more binding, comparable within an allelic series). In addition, the binding signal in the assay with VENTX [6] was 12.6 upbm affinity estimate (log intensity, higher = more binding, comparable within an allelic series); with HOXA2, 14.1 upbm affinity estimate (log intensity, higher = more binding, comparable within an allelic series); in the assay with HOXA4 [7] it was 13.2 upbm affinity estimate (log intensity, higher = more binding, comparable within an allelic series); with HOXB4 [8], 14.4 upbm affinity estimate (log intensity, higher = more binding, comparable within an allelic series); with PAX4 [9] it was 12.4 upbm affinity estimate (log intensity, higher = more binding, comparable within an allelic series); in the assay with PAX4 [10], 10.7 upbm affinity estimate (log intensity, higher = more binding, comparable within an allelic series). For the same sequence, the binding signal with HOXA4 [11] is 14.3 upbm affinity estimate (log intensity, higher = more binding, comparable within an allelic series); with MSX2 [12], 14.2 upbm affinity estimate (log intensity, higher = more binding, comparable within an allelic series); with PAX4 [13], 11.1 upbm affinity estimate (log intensity, higher = more binding, comparable within an allelic series); with MSX2 [14], 13.8 upbm affinity estimate (log intensity, higher = more binding, comparable within an allelic series); with VAX1 [15], 14.1 upbm affinity estimate (log intensity, higher = more binding, comparable within an allelic series); with HOXA4 [16] it was 12.8 upbm affinity estimate (log intensity, higher = more binding, comparable within an allelic series). Also, the binding signal in the assay with PRRX1 [17] was 13.5 upbm affinity estimate (log intensity, higher = more binding, comparable within an allelic series); in the assay with VAX1 [18], 14.2 upbm affinity estimate (log intensity, higher = more binding, comparable within an allelic series).
